Inconclusive results are not listed. Activity calls are given as the source filed them. Unless noted, the call rests on the fitted dose curve; in most records, active means well fitted curve in the direction sought with a large enough effect in the repeat runs; inconclusive means weak or mixed curves; inactive means no such curve, though single readings can be large; an effect the other way counts as inactive or inconclusive. Starred links: 1 amine or outer side, 2 acyl side, 3 side chain; linkers in the order of their positions; H or OH if unused. Positions of bridges follow the written chain, without caps; N, C: chain ends. Non-standard residues stand in square brackets, D forms with d. Residues, ends and D or L forms follow the SMILES beside them. *: point of attachment. X5 = NC1=N[C@@H]([C@H](N[*:1])C(=O)[*:2])C[C@H](O)N1; ΔAla(Z-3-ureido) = NC(=O)N/C=C(\N)C(=O)O; β3hOrn = NCCC[C@H](N)CC(=O)*; Dap = NC[C@H](N)C(=O)O
Columns and labels:
[1] = qHTS assay for small molecule agonists of the p53 signaling pathway (AID 651631; calls by dose curve; further: nearly all actives have a fitted effect of over 15% in size)
Method in brief: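 HCT-116 p53RE-bla reporter line, 16 h compound treatment at 37 °C, then fluorescence after 2 h with B/G FRET substrate.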

[2] = qHTS assay for small molecules that induce genotoxicity in human embryonic kidney cells expressing luciferase-tagged ATAD5 (AID 651632); further: nearly all actives have a fitted effect of over 15% in size
Method in brief: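 Test compounds were delivered by pin tool onto HEK293T reporter cells (2,000/well) expressing ATAD5 fused to luciferase. After 16 hr at 37C, 5% CO2, Amplite was added for 30 min at room temperature and luminescence was measured.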

[3] = qHTS assay for small molecule agonists of the p53 signaling pathway - cell viability (AID 651633; calls by dose curve;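 further: p53RE-bla HCT reporter cells with a stable beta-lactamase p53 reporter; nearly all actives have a fitted effect of over 30% in size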)
Method in brief: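 p53RE-bla cells, seeded at 4,000 per well and rested 5 h at 37 C/5% CO2, received compounds in DMSO for 16 h at 37 C. CellTiter-Glo was then added, and luminescence was read after 30 min at room temperature to gauge cytotoxicity.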

[4] = qHTS assay for small molecules that induce genotoxicity in human embryonic kidney cells expressing luciferase-tagged ATAD5 - cell viability (AID 651634; calls by dose curve; further: nearly all actives have a fitted effect of over 25% in size)
Method in brief: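 Quantitative high-throughput format. HEK293T cells expressing ATAD5 fused to luciferase were plated at 2,000 cells/well and treated 15.5 hr with compound versus DMSO. Viability was determined by fluorescent live-cell protease substrate, 30 min at 37C.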

[5] = qHTS assay for small molecule disruptors of the mitochondrial membrane potential - cell viability (AID 720634; calls by dose curve;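 further: human HepG2 liver cancer cells; nearly all actives have a fitted effect of over 20% in size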)
Method in brief: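 Same-well counter-screen: following the MMP dye addition, CellTiter-Glo was added to 1 hr compound-treated HepG2 cells and luminescence read after 30 min at room temperature.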

[6] = qHTS assay for small molecule disruptors of the mitochondrial membrane potential (AID 720635)
Method in brief: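 HepG2 cells (2,000/well) attached overnight at 37C, then took compound for 1 hr at 37C, 5% CO2. Mito-MPS dye was added for 30 min; fluorescence was read at 490/535 nm (monomers) and 540/590 nm (aggregates).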

[7] = qHTS assay to test for compound auto fluorescence at 590 nm (red) in HepG2 cells (AID 720674)
Method in brief: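 Intrinsic compound fluorescence in the red window (Ex/Em 540/590 nm) is measured in attached HepG2 cells exposed for 1 hr, DMSO vehicle as baseline, benchmarked to Rose Bengal sodium.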

[8] = qHTS assay to test for compound auto fluorescence at 535 nm (green) in HepG2 cells (AID 720675)
[9] = qHTS assay to test for compound auto fluorescence at 460 nm (blue) in HEK293 cells (AID 720678)
Method in brief: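 Blue read-out at excitation 405 nm and emission 460 nm follows overnight compound exposure of HEK293 cells at 37C in 5% CO2. Activity is given as auto fluorescence equivalency to triamterene.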

[10] = qHTS assay to test for compound auto fluorescence at 590 nm (red) in HEK293 cells (AID 720679)
Method in brief: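 Red channel, Ex/Em 540/590nm; signal expressed as equivalency to Rose Bengal sodium. HEK293, 2,000 cells/well, 10% dialyzed FBS; 23 nL compound pinned after 4-5 hr attachment; overnight 37C/5% CO2 before reading.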

[11] = qHTS assay to test for compound auto fluorescence at 535 nm (green) in HEK293 cells (AID 720680)
[12] = qHTS assay to test for compound auto fluorescence at 460 nm (blue) in HEK293 cell free culture (AID 720681)
Method in brief: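 Test compounds were pinned into cell-free culture medium (DMEM with 10% FBS) and fluorescence was read directly at Ex/Em 405/460 nm. Signals were expressed as fluorescence equivalents of triamterene, with DMSO vehicle as control.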

[13] = qHTS assay to test for compound auto fluorescence at 535 nm (green) in HEK293 cell free culture (AID 720682)
Method in brief: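 Steps: dispense DMEM/10% FBS into empty wells; pin in compound or DMSO; measure fluorescence at 485/535 nm. Values are fluorescein equivalents.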

[14] = qHTS assay to test for compound auto fluorescence at 590 nm (red) in HEK293 cell free culture (AID 720683)
Method in brief: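 Tox21 10K library compounds were pinned into cell-free DMEM with 10% FBS and fluorescence was read at excitation 540 nm. Activity is expressed as Rose Bengal sodium equivalency.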

[15] = qHTS assay to test for compound auto fluorescence at 590 nm (red) in HepG2 cell free culture (AID 720684)
Method in brief: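 Ex 540 / Em 590 nm read of compound in cell-free MEM (10% FBS). Rose Bengal sodium reference.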

[16] = qHTS assay to test for compound auto fluorescence at 460 nm (blue) in HepG2 cell free culture (AID 720685)
Method in brief: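 Cell-free plates of MEM plus 10% FBS received 23 nL compound or DMSO vehicle; blue-channel (405/460 nm) intensity scored against triamterene as reference fluorophore.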

[17] = qHTS assay to test for compound auto fluorescence at 535 nm (green) in HepG2 cell free culture (AID 720686)
[18] = qHTS assay to test for compound auto fluorescence at 460 nm (blue) in HepG2 cells (AID 720687)
Method in brief: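 Cells (2,000/well in MEM with 10% FBS) attached overnight at 37 C, then were exposed to compound or DMSO for 1 hr at 37 C, 5% CO2. Fluorescence read at Ex/Em 405/460 nm, expressed as triamterene-equivalent signal.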

[19] = molecular target: Glucocorticoid receptor (Homo sapiens) (UniProt P04150); test: qHTS assay to identify small molecule agonists of the glucocorticoid receptor (GR) signaling pathway (AID 720691; active means well fitted activation curve with a large enough effect in the signal ratio in the repeat runs, not every such curve was filed as active; the % refers to the signal ratio); details: GR-bla HeLa, beta-lactamase reporter ratio, 18 h; activation: at 62.4 µM (top of the series)
Glucocorticoid receptor (Homo sapiens), sequence (P04150 whole entry, looked up): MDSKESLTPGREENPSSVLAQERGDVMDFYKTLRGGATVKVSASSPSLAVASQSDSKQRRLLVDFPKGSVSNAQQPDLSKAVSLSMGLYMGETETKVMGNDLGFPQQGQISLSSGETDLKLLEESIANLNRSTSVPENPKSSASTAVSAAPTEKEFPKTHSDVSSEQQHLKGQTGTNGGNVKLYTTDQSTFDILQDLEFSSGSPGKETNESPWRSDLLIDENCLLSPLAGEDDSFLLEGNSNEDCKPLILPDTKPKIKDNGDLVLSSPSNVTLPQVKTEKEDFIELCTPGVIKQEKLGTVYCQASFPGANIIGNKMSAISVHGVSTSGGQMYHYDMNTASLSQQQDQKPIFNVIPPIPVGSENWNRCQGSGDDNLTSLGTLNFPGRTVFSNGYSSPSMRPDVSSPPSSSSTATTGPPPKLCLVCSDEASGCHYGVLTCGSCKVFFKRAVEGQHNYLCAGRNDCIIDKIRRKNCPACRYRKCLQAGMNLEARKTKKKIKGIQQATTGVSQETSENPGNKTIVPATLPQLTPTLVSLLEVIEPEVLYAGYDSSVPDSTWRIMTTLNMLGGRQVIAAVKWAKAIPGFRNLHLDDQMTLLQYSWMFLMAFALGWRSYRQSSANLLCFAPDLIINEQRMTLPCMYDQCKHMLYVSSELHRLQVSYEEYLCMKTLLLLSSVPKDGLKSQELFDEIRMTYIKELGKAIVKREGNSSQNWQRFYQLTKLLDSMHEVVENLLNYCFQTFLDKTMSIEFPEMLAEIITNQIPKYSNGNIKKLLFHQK
Method in brief: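 A HeLa cervical cancer line expressing GR and a glucocorticoid response element-driven beta-lactamase gene is treated with compounds for 18 h; LiveBLAzer B/G FRET substrate is then applied and fluorescence read.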

[20] = molecular target: Glucocorticoid receptor (Homo sapiens) (UniProt P04150); test: qHTS assay to identify small molecule antagonists of the glucocorticoid receptor (GR) signaling pathway (AID 720692; active means well fitted inhibition curve with a large enough effect in the signal ratio in the repeat runs, not every such curve was filed as active; the % refers to the signal ratio)
Method in brief: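 GRE-bla HeLa line, dex-stimulated (5 nM final). Compound exposure 18 h, 37 C. Beta-lactamase FRET read after 2 h RT substrate.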

Measured: Potency

NCCC[C@H](N)CC(=O)N[C@H]1CNC(=O)[C@H]([C@H]2C[C@H](O)NC(N)=N2)NC(=O)/C(=C/NC(N)=O)NC(=O)[C@H](CO)NC(=O)[C@H](CO)NC1=O (β3hOrn-[Dap]SS[ΔAla(Z-3-ureido)][X5]; lactam 1-C)
not listed: [19] | [20]
inactive: all other assays above

COc1cc(S(C)=O)ccc1-c1nc2ncccc2[nH]1 (stereo not drawn)
inactive: all assays above

CCNC(=O)[C@@H]1CCCN1C(=O)[C@H](CCCN=C(N)N)NC(=O)[C@H](CC(C)C)NC(=O)[C@@H](CC(C)C)NC(=O)[C@H](Cc1ccc(O)cc1)NC(=O)[C@H](CO)NC(=O)[C@H](Cc1c[nH]c2ccccc12)NC(=O)[C@H](Cc1cnc[nH]1)NC(=O)[C@@H]1CCC(=O)N1
not listed: [14]
inactive: all other assays above

COC(=O)[C@H]1[C@H]2C[C@@H]3c4[nH]c5cc(OC)ccc5c4CCN3C[C@H]2C[C@@H](OC(=O)/C=C/c2cc(OC)c(OC)c(OC)c2)[C@@H]1OC
not listed: [20]
inactive: all other assays above

Nc1ccn(C[C@@H](CO)OCP(=O)(O)O)c(=O)n1
inactive: all assays above

O=S(O)CNc1ccc(S(=O)(=O)c2ccc(NCS(=O)O)cc2)cc1
not listed: [15] | [19] | [20]
inactive: all other assays above

O=C1O[C@H]2[C@H](O)[C@@H]1OC(O)[C@H]2O (stereo partly drawn)
inactive: all assays above

Source: PubChem BioAssay (Tox21)
